Results reported in article PMC7862700, “An all-to-all approach to the identification of sequence-specific readers for epigenetic DNA modifications on cytosine”.

Experiments:
Test in all cases: DAPPL (digital affinity profiling via proximity ligation, sequencing); 10 mM Tris-HCl pH 7.5, 50 mM NaCl, 1 mM DTT, 4% glycerol, room temperature, 30 min; GST-TFs on glutathione beads, 16-mer random dsDNA library, 0.1% formaldehyde crosslink after washing; high values mean tight binding
[1] = target: T1, FLI1 (Homo sapiens, UniProt Q01543 1-452); conditions: protein: recombinant; tags: N-terminal GST; dsDNA, one strand shown
T1 sequence: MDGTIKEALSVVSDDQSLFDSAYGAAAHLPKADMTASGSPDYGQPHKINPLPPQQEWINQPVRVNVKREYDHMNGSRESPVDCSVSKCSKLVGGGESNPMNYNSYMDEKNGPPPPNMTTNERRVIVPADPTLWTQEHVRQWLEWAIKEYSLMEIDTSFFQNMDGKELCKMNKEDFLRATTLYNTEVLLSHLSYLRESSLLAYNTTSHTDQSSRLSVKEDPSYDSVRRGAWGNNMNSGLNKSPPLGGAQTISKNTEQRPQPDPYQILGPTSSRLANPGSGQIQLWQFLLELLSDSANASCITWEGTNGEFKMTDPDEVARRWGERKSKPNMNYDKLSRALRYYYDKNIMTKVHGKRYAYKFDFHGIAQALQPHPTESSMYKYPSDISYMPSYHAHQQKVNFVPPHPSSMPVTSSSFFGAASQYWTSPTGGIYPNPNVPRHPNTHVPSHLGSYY
Method in brief: (§1)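 Human transcription factors carrying a GST fusion were produced in yeast, bound to glutathione beads, tagged with DNA barcodes and pooled together with a tag-only sample. Each pool was held with 200 nmole of a random double-stranded 16-mer DNA library in Tris/NaCl/DTT/glycerol buffer for 30 min at room temperature, then washed, crosslinked in 0.1% formaldehyde, proximity-ligated with BsaI/T4 ligase (1 h, 37 °C), PCR-amplified and sequenced on an Illumina NextSeq500. Binding signal is the read frequency of each hexamer for a given factor divided by its frequency in the tag-only sample.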

[2] = target: T2, ELK1 (Homo sapiens, UniProt P19419 1-428); conditions: protein: recombinant; tags: N-terminal GST; dsDNA, one strand shown
T2 sequence: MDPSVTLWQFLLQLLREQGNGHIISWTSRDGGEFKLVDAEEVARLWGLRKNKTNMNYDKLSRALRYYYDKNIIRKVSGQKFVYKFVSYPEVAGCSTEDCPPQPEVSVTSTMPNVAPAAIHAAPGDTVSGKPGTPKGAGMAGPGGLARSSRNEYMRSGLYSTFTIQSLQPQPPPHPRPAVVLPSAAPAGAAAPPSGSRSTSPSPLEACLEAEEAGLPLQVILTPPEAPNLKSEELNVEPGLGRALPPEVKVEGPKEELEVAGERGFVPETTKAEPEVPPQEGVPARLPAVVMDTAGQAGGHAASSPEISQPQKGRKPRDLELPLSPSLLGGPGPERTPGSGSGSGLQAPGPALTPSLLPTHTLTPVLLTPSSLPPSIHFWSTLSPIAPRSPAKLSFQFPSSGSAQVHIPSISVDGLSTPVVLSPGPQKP
Method in brief: as §1

[3] = target: T3, GABPA (Homo sapiens, UniProt Q06546 1-454); conditions: protein: recombinant; tags: N-terminal GST; dsDNA, one strand shown
T3 sequence: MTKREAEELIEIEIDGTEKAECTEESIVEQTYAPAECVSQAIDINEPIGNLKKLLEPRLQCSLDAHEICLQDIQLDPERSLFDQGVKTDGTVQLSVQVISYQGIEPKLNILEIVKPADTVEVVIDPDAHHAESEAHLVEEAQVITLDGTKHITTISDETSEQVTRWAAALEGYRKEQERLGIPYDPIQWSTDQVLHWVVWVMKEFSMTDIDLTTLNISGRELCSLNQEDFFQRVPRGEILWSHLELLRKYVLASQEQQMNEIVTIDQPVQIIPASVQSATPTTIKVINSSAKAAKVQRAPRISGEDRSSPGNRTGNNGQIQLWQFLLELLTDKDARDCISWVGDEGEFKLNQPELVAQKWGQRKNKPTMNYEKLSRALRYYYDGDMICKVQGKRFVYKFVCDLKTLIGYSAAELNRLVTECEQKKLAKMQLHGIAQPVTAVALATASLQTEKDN
Method in brief: as §1

[4] = target: T4, ERG (Homo sapiens, UniProt P11308 1-479); conditions: protein: recombinant; tags: N-terminal GST; dsDNA, one strand shown
T4 sequence: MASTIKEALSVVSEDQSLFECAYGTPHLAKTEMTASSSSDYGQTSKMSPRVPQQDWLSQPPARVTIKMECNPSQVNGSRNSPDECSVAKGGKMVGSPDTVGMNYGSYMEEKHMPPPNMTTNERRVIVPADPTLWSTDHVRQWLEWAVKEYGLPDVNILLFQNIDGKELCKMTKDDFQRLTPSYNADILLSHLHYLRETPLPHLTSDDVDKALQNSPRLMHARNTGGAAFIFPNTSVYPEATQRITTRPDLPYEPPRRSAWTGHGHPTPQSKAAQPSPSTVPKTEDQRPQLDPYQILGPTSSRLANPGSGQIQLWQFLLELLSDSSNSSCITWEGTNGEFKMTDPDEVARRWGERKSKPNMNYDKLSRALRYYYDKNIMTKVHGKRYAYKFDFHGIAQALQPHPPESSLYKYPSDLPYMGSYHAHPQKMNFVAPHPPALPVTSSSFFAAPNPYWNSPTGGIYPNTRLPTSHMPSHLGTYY
Method in brief: as §1

[5] = target: ELF1 (Homo sapiens, UniProt P32519 1-619); conditions: protein: recombinant; tags: N-terminal GST; dsDNA, one strand shown
Method in brief: as §1

[6] = target: T5, EHF (Homo sapiens, UniProt Q9NZC4 1-300); conditions: protein: recombinant; tags: N-terminal GST; dsDNA, one strand shown
T5 sequence: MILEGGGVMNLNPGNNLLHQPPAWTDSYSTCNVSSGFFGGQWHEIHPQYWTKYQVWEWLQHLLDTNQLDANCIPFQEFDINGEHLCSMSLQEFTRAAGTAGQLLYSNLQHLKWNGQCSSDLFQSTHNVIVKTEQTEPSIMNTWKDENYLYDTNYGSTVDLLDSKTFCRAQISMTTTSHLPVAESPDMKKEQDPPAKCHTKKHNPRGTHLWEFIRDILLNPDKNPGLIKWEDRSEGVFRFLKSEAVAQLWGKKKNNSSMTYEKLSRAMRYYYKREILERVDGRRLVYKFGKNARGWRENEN
Method in brief: as §1

[7] = target: SPI1 (Homo sapiens, UniProt P17947 1-270); conditions: protein: recombinant; tags: N-terminal GST; dsDNA, one strand shown
Method in brief: as §1

[8] = target: SPIB (Homo sapiens, UniProt Q01892 1-262); conditions: protein: recombinant; tags: N-terminal GST; dsDNA, one strand shown
Method in brief: as §1

[9] = target: T6, ELK3 (Homo sapiens, UniProt P41970 1-407); conditions: protein: recombinant; tags: N-terminal GST; dsDNA, one strand shown
T6 sequence: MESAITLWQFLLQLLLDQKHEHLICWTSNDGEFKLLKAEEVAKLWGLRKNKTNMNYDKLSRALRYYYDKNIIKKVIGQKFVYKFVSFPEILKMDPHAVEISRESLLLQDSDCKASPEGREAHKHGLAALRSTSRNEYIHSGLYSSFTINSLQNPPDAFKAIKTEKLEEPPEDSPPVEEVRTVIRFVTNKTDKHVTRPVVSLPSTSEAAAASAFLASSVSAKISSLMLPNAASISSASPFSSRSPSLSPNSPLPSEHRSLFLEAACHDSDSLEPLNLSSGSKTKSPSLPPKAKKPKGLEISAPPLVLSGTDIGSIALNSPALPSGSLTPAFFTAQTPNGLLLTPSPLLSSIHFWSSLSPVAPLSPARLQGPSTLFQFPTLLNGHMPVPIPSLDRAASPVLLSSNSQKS
Method in brief: as §1

[10] = target: T7, FEV (Homo sapiens, UniProt Q99581 1-238); conditions: protein: recombinant; tags: N-terminal GST; dsDNA, one strand shown
T7 sequence: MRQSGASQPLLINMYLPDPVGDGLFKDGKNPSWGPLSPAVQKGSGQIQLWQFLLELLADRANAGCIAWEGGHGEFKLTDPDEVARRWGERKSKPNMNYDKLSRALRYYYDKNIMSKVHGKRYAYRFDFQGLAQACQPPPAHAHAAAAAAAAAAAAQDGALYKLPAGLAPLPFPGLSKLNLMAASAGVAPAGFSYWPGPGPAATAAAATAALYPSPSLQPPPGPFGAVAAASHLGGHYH
Method in brief: as §1

[11] = target: ETV5 (Homo sapiens, UniProt P41161 1-510); conditions: protein: recombinant; tags: N-terminal GST; dsDNA, one strand shown
Method in brief: as §1

[12] = target: HSF1 (Homo sapiens, UniProt Q00613 1-529); conditions: protein: recombinant; tags: N-terminal GST; chain copies: 3; dsDNA, one strand shown
Method in brief: as §1

[13] = target: T8, SPIC (Homo sapiens, UniProt Q8N5J4 1-248); conditions: protein: recombinant; tags: N-terminal GST; dsDNA, one strand shown
T8 sequence: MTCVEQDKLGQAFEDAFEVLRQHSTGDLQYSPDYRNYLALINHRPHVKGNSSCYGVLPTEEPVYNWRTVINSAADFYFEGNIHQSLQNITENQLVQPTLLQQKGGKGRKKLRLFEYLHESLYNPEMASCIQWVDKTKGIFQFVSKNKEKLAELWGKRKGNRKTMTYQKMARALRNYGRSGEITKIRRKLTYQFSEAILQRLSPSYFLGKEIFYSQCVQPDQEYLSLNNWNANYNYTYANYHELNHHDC
Method in brief: as §1

[14] = target: ELF4 (Homo sapiens, UniProt Q99607 1-663); conditions: protein: recombinant; tags: N-terminal GST; dsDNA, one strand shown
Method in brief: as §1

[15] = target: T9, ELK4 (Homo sapiens, UniProt P28324-2 1-405); conditions: protein: recombinant; tags: N-terminal GST; dsDNA, one strand shown
T9 sequence: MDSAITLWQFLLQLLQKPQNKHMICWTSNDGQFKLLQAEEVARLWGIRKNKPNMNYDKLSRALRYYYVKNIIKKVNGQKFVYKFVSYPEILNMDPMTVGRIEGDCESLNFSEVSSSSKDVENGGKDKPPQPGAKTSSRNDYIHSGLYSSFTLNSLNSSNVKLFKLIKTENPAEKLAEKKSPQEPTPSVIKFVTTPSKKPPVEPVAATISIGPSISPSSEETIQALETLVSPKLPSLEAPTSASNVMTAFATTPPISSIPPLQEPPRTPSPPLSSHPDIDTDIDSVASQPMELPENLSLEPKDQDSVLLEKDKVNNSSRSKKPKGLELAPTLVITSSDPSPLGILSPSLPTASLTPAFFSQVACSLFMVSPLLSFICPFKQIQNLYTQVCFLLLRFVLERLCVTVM
Method in brief: as §1

[16] = target: T10, ETV2 (Homo sapiens, UniProt O00321 1-342); conditions: protein: recombinant; tags: N-terminal GST; dsDNA, one strand shown
T10 sequence: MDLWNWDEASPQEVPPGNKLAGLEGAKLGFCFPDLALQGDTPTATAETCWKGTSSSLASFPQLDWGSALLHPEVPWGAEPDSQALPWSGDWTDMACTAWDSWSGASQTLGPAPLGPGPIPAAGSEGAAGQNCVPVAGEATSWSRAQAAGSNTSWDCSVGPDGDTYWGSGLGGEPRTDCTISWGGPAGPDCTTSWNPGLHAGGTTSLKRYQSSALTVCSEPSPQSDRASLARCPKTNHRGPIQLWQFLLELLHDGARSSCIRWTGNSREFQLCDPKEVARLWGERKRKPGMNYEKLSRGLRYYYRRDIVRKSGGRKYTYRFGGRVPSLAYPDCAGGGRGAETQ
Method in brief: as §1

[17] = target: T11, ELF3 (Homo sapiens, UniProt P78545 1-371); conditions: protein: recombinant; tags: N-terminal GST; dsDNA, one strand shown
T11 sequence: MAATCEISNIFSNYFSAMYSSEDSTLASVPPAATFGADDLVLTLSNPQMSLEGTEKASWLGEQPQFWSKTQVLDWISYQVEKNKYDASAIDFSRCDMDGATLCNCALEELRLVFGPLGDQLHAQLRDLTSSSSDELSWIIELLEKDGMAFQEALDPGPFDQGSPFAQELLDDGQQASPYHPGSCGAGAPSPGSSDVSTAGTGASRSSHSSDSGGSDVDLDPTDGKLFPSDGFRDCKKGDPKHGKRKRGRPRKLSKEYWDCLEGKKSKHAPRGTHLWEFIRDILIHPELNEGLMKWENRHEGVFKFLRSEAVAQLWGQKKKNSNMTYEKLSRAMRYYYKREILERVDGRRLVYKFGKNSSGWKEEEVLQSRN
Method in brief: as §1

[18] = target: CRX (Homo sapiens, UniProt O43186 1-299); conditions: protein: recombinant; tags: N-terminal GST; dsDNA, one strand shown
Method in brief: as §1

[19] = target: ETV1 (Homo sapiens, UniProt P50549 1-477); conditions: protein: recombinant; tags: N-terminal GST; dsDNA, one strand shown
Method in brief: as §1

ELF4, sequence (Q99607 whole entry): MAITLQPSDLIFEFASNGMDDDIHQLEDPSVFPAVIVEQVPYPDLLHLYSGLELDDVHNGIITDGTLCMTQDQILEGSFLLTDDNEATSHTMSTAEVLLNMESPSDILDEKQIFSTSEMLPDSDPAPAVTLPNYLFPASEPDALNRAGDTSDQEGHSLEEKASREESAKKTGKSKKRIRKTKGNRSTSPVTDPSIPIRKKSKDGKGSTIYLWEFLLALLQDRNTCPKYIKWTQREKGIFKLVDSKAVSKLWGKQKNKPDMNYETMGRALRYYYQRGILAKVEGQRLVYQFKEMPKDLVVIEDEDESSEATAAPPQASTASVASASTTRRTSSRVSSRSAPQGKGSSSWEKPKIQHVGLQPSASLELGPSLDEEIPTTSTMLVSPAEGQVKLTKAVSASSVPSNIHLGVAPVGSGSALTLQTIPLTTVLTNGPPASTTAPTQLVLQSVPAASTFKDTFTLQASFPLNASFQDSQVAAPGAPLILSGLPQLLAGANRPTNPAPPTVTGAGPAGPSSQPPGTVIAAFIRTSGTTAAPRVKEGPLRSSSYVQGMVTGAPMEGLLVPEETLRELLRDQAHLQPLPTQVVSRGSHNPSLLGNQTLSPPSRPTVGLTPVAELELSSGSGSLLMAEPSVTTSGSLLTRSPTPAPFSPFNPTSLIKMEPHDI
HSF1, sequence (Q00613 whole entry): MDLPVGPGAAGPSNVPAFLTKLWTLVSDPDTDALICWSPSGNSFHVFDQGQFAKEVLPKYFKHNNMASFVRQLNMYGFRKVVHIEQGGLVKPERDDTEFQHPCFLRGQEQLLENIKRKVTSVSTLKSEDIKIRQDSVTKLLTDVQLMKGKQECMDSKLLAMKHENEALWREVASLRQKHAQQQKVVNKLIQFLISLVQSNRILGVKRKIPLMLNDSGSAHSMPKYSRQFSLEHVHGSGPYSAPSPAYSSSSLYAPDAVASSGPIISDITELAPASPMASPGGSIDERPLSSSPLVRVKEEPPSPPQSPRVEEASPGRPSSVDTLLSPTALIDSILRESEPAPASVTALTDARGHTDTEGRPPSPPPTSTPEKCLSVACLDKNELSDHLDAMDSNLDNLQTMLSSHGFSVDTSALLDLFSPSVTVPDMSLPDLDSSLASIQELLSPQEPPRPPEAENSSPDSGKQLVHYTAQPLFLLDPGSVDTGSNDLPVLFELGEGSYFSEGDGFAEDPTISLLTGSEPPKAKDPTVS
ETV1, sequence (P50549 whole entry): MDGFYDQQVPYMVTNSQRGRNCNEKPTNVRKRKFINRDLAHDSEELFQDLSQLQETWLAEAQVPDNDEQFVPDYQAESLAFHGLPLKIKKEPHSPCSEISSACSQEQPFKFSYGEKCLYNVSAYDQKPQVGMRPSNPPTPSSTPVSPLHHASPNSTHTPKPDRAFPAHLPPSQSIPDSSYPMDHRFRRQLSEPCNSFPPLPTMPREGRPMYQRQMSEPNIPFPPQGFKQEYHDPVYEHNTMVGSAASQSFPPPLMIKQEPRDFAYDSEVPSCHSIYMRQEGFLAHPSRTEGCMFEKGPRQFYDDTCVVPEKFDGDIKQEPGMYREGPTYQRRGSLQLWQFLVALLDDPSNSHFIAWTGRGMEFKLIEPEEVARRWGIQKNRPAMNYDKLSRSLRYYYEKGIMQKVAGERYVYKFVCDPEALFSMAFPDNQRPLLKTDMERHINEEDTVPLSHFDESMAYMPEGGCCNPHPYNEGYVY
ELF1, sequence (P32519 whole entry): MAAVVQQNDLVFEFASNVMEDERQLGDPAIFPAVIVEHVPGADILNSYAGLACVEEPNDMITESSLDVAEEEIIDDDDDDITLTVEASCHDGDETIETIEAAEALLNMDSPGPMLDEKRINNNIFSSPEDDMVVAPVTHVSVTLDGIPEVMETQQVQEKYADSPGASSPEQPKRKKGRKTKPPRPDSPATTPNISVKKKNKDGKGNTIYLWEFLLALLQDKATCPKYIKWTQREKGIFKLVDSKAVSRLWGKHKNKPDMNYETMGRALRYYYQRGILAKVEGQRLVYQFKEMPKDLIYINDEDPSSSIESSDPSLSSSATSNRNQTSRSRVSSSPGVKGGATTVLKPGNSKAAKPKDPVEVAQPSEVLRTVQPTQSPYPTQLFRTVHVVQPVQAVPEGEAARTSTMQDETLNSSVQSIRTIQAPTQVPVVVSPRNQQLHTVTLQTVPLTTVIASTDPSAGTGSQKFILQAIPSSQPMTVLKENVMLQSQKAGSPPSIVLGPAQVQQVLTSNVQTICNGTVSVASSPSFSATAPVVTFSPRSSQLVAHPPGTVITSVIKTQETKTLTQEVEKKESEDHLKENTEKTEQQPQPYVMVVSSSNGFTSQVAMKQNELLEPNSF
CRX, sequence (O43186 whole entry): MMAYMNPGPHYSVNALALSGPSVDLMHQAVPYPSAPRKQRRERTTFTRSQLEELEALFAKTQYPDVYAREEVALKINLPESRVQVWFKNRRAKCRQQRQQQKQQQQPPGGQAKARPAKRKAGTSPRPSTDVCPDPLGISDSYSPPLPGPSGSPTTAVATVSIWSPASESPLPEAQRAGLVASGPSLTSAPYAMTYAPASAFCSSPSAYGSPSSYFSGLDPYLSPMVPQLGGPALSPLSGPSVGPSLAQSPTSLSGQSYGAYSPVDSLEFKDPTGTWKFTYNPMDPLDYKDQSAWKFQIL
ETV5, sequence (P41161 whole entry): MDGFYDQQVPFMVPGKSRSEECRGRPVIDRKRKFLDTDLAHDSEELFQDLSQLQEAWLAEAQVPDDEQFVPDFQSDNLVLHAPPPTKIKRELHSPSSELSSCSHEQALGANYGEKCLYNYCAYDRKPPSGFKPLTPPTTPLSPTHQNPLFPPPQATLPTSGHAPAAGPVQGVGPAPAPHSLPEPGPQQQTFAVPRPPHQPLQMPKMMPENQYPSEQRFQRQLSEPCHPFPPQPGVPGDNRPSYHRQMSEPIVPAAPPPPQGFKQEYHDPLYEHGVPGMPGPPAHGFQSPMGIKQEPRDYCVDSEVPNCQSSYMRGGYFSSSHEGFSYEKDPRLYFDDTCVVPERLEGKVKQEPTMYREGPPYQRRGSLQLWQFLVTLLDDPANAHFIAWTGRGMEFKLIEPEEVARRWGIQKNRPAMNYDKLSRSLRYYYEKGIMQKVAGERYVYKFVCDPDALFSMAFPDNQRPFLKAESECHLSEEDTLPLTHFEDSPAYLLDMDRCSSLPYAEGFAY
SPIB, sequence (Q01892 whole entry): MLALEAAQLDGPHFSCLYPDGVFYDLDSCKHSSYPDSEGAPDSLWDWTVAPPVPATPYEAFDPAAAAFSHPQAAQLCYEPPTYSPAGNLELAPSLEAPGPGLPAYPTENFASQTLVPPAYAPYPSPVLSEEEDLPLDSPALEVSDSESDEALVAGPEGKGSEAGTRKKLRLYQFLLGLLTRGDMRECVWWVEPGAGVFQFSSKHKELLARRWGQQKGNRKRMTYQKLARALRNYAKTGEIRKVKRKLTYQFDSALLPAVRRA

## AATAAC
[1]
  binding signal: 1.31 fold enrichment (6-mer frequency, TF over GST control)
[2]
  binding signal: 1.33 fold enrichment (6-mer frequency, TF over GST control)
[3]
  binding signal: 1.3 fold enrichment (6-mer frequency, TF over GST control)
[4]
  binding signal: 1.27 fold enrichment (6-mer frequency, TF over GST control)
[5]
  binding signal: 1.23 fold enrichment (6-mer frequency, TF over GST control)
[6]
  binding signal: 1.26 fold enrichment (6-mer frequency, TF over GST control)
[7]
  binding signal: 1.18 fold enrichment (6-mer frequency, TF over GST control)
[8]
  binding signal: 1.37 fold enrichment (6-mer frequency, TF over GST control)
[9]
  binding signal: 1.33 fold enrichment (6-mer frequency, TF over GST control)
[10]
  binding signal: 1.25 fold enrichment (6-mer frequency, TF over GST control)
[11]
  binding signal: 1.3 fold enrichment (6-mer frequency, TF over GST control)
[12]
  binding signal: 1.27 fold enrichment (6-mer frequency, TF over GST control)
[13]
  binding signal: 1.42 fold enrichment (6-mer frequency, TF over GST control)
[14]
  binding signal: 1.32 fold enrichment (6-mer frequency, TF over GST control)
[15]
  binding signal: 1.13 fold enrichment (6-mer frequency, TF over GST control)
[16]
  binding signal: 1.31 fold enrichment (6-mer frequency, TF over GST control)
[17]
  binding signal: 1.25 fold enrichment (6-mer frequency, TF over GST control)
[18]
  binding signal: 1.32 fold enrichment (6-mer frequency, TF over GST control)
[19]
  binding signal: 1.15 fold enrichment (6-mer frequency, TF over GST control)
